PubChem BioAssay AID493240 (Broad Institute, 2011)
The whole screen tested about 1,300 compounds, of which about 270 (21%) were called active. The rule behind the calls is not given here. A selection follows. Potency and affinity values are given separately.

assay: cytotoxicity in parental SK-MEL-5 melanoma cells – cell-based, CellTiter-Glo, cherry-picked, set 3, orthogonal assay for MITF inhibitor project, dose response (AID 493240); conditions: SK-MEL-5 viability, ATP luminescence (CellTiter-Glo), 24 h; series mostly up to 35 µM; activity change, negative = viability loss: at the top concentration

Row | Compound | activity change, negative = viability loss
1 | O=[N+]([O-])c1cc(S(=O)(=O)N2CCCCCC2)ccc1F | -40.5% (inactive)
2 | O=C(N/N=C/c1cc(Cl)ccc1O)c1ccncc1 | -18% (inactive)
3 | O=C(COC(=O)c1ccc[nH]c1=O)Nc1ccc(N2CCCCC2)cc1 | -0.334% (inactive)
4 | CN=c1scc(-c2ccccc2F)n1/N=C/c1ccc[nH]1 | -39.1% (inactive)
5 | Cc1ccc(COc2ccc(C)nc2[N+](=O)[O-])cc1 | 9.27% (inactive)
6 | O=C(Cn1ncc(Cl)c(Cl)c1=O)Nc1ccc2c(c1)OCO2 | -31.9% (inactive)
7 | O=[N+]([O-])c1cccc(/C=N/Nc2ncc(Br)cn2)c1 | 15.2% (inactive)
8 | O=C(c1ccc(S(=O)(=O)Cc2ccccc2Cl)c([N+](=O)[O-])c1)N1CCN(c2ccccn2)CC1 | -6.1% (inactive)
9 | CC(C)C(=O)NC(c1ccco1)c1ccc2cccnc2c1O (centres undefined) | -29% (inactive)
10 | COc1cc(SC)ccc1C(=O)Nc1ccc(Br)cn1 | -19.1% (inactive)
11 | COc1cc(SC)ccc1C(=O)Nc1ncc(C)s1 | -21.3% (inactive)
12 | COc1cc2c(cc1O)C(SC)=NC(C)(C)C2 | -14% (inactive)
13 | O=[N+]([O-])c1cc(CN2CCN(c3ccccc3)CC2)c(O)c2ncccc12 | -37.8% (inactive)
14 | O=[N+]([O-])c1ccccc1OCCCOc1cccc2cccnc12 | -2.19% (inactive)
15 | CC(=O)Nc1ccc2c(c1)ncn2-c1ccccc1 | -4.41% (inactive)
16 | CSCCNC(=O)c1ccc2nc(Cc3ccccc3F)oc2c1 | -0.854% (inactive)
17 | N#C/C(=C\c1ccc(OCc2ccc(C(=O)O)cc2)cc1)C(=O)N1CCOCC1 | -22.2% (inactive)
18 | Cc1ccc(-c2cc3onc(-c4ccccc4)c3c(=O)n2C)cc1 | -21.7% (inactive)
19 | CN(Cc1ccccc1)C1=CC(=[N+]2CCCC2)CC(C)(C)C1 | -27% (inactive)
20 | N/C(=N\OC(=O)c1cccc(F)c1)c1cccc([N+](=O)[O-])c1 | 10.3% (inactive)
21 | COc1ccc(C(=O)NCC(=O)c2ccccc2)cc1 | -8.5% (inactive)
22 | O=C(N/N=C/C=C/c1ccccc1)c1ccccn1 | 0.498% (inactive)
23 | COc1cc2c(cc1OC)C(SC)=NC1(CCCC1)C2 | -16.4% (inactive)
24 | O=C(c1ccccc1)c1cc(Cl)ccc1N1C(=O)C=CC1=O | -2.49% (inactive)
25 | COc1ccc(/C=N/Nc2cc(C)nc(-n3nc(C)cc3C)n2)c(OC)c1 | -35.9% (inactive)

Row | Compound | activity change, negative = viability loss
26 | CC(=O)Oc1c(C(=O)c2nnc(C)o2)c(=O)n(Cc2ccccc2)c2ccccc12 | 7.5% (inactive)
27 | Cc1ccc2nc(NC(=O)CCCC(=O)O)sc2c1 | -17.3% (inactive)
28 | CN(C)CCCN(C(=O)c1ccc(Cl)s1)c1nc2cc3c(cc2s1)OCO3 | -22.2% (inactive)
29 | Cc1c(C#N)c(NC(=O)CCl)n(Cc2ccc(F)cc2)c1C | -24.8% (inactive)
30 | CCOc1ccccc1NC(=O)C(=O)N/N=C/c1cc(Br)ccc1O | -7.65% (inactive)
31 | COc1ccccc1OCC(=O)N/N=C/C=C/c1ccc([N+](=O)[O-])o1 | -12.1% (inactive)
32 | CC(C)(C)C(=O)Nc1cc2nn(-c3ccccc3)nc2cc1Cl | -22% (inactive)
33 | CCOc1ccc2nc(NC3=NC(c4ccc(OC)cc4)CC(=O)N3)nc(C)c2c1 (centres undefined) | -27.7% (inactive)
34 | Cc1ccc(C(=O)c2cccc(N)c2)cc1C | -8.05% (inactive)
35 | Cc1nc2ccccn2c1C(=O)N/N=C/c1ccc([N+](=O)[O-])o1 | -28.7% (inactive)
36 | CC1=NC(=O)C(N=Nc2cccc(C(=O)O)c2)N1c1ccccc1 (centres undefined) | 7.48% (inactive)
37 | CC(Oc1ccc(F)cc1)C(=O)Nc1nc(-c2ccccn2)cs1 (centres undefined) | -22% (inactive)
38 | O=C(CCNc1ccccc1)c1ccc2c(c1)OCO2 | 5.44% (inactive)
39 | C=CCN1C(=O)S/C(=C\c2ccc(N3CCOCC3)cc2C)C1=O | -0.909% (inactive)
40 | Cc1ccc(C)c(C(=O)Cn2ncc(Cl)c(Cl)c2=O)c1 | -43.1% (inactive)
41 | Cc1ccc(SCCC(=O)N2CCC(C)CC2)cc1 | 1.23% (inactive)
42 | CS(=O)(=O)N1CCN(c2nc3ccc(Cl)cc3s2)CC1 | 9.11% (inactive)
43 | O=C(Nc1ccc(F)cc1F)c1cc2ccccc2oc1=O | -5.22% (inactive)
44 | COc1ccc(CCC(=O)N2CCc3ccccc32)cc1 | 6.07% (inactive)
45 | CCOc1ccc(N(CC(=O)Nc2ccc(OC)cc2)S(C)(=O)=O)cc1 | -3.78% (inactive)
46 | COc1ccc(C(=O)Nc2ccc3c(c2)OCCO3)cc1Br | -12.3% (inactive)
47 | Cn1c(/C=C/c2ccc(Cl)cc2)nc2ccccc2c1=O | 4.85% (inactive)
48 | COc1cccc(-c2csc3ncnc(Sc4nnnn4C)c23)c1 | -9.59% (inactive)
49 | Cn1c(/C(C#N)=C/c2ccc(-c3ccc(S(N)(=O)=O)cc3)o2)nc2ccccc21 | 7.65% (inactive)
50 | CC1CCCCC1NC(=O)/C(C#N)=C/c1ccccc1F (centres undefined) | -20.1% (inactive)

Row | Compound | activity change, negative = viability loss
51 | O=C1c2cc([N+](=O)[O-])cc3cc([N+](=O)[O-])cc(c23)C(=O)N1c1ccccn1 | -23.9% (inactive)
52 | N#C/C(=C\c1cccs1)C(=O)NCC1CCCO1 (centres undefined) | -8.83% (inactive)
53 | N/C(=N\OC(=O)c1ccc([N+](=O)[O-])cc1)c1ccc(Br)cc1 | -4.62% (inactive)
54 | CC(C)N=c1c([N+](=O)[O-])nn(C)n1O | 2.47% (inactive)
55 | CCN1CCc2c(sc(NC(=O)c3ccc(S(=O)(=O)N4CCCC4)cc3)c2C(=O)NC)C1 | -13.9% (inactive)
56 | COc1cccc(NC(=O)c2cc3ccccc3cc2OC)c1 | -17.6% (inactive)
57 | O=C(N/N=C/C(Cl)=C\c1ccccc1)c1cccs1 | -2.35% (inactive)
58 | CCOc1ccc(-c2ccc(SC)nn2)cc1 | -49.8% (inactive)
59 | O=C(Nc1ccc(Cl)cc1)OCc1ccccn1 | -16.8% (inactive)
60 | CC1CCN(c2nc3ccc(C(=O)O)cc3s2)CC1 | 4.93% (inactive)
61 | O=C(O)c1ccc(Nc2nc3c(s2)CCCC3)cc1 | -4.85% (inactive)
62 | Cc1c(C=O)c2cc(OCc3ccccc3)ccc2n1C | -0.185% (inactive)
63 | Cn1c(=O)c([N+](=O)[O-])c(-n2ccnc2)c2ccccc21 | -31% (inactive)
64 | NCCCNc1nc(N)c([N+](=O)[O-])c(NC2CCCCC2)n1 | 8.57% (inactive)
65 | N/C(=N\OC(=O)c1ccccc1Cl)c1cccc([N+](=O)[O-])c1 | -1.4% (inactive)
66 | O=C(NC(=S)Nc1ccccn1)c1cccc([N+](=O)[O-])c1 | -6.69% (inactive)
67 | Cc1ccc2c(COC(=O)c3n[nH]c4ccccc34)cc(=O)oc2c1 | -13.2% (inactive)
68 | CC(C)(C)c1ccc(-c2noc(CCC(=O)NCc3ccco3)n2)cc1 | 14.1% (inactive)
69 | Cc1cc(-n2c(SCC(=O)NCCC3=CCCCC3)nc3n[nH]c(C)c3c2=N)ccc1Cl | -34.7% (inactive)
70 | CC(/C=N/NC(=O)c1cc(-c2ccncc2)nc2ccccc12)=C\c1ccco1 | -11.5% (inactive)
71 | COc1ccc(C)c2sc(N(CCN(C)C)C(=O)/C=C/c3cccs3)nc12 | -21.3% (inactive)
72 | Cc1cccc2sc(N(CCCN(C)C)C(=O)c3nc4ccccc4s3)nc12 | -6.33% (inactive)
73 | Cn1nc([N+](=O)[O-])nc1S(C)(=O)=O | -12.2% (inactive)
74 | COc1cccc(-c2nnc3n2N=C(C(C)(C)C)CS3)c1 | -27.2% (inactive)
